From PubChem BioAssay AID1259312 (Keith Lab, Institute of Cancer Science, University of …, 2017) come the findings set out here.

Among all 4,500 compounds or so, about 200 (4.4%) were called active. Shown is part of a subset that was picked to be rich in actives. Values without a mark were called inactive.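 The calls were made as follows: active = cell survival measured by absorbance rises more than 2.5-fold over infected cells without compound; inactive = the rest.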

This assay in a line: survival after telomere uncapping, modulators, primary screen, cell-based (AID 1259312).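 Also: virus expresses mutant telomerase RNA that uncaps telomeres and kills cells; compound added 2 days after infection so exposure lasts 3 days.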 Conditions: HCT116 + Ad-hTR-mut, MTT, 5 d; at 10 µM, stronger effect = higher value.
In the case of `O=[N+]([O-])c1ccc(O)c(N=Cc2cc(Br)cc([N+](=O)[O-])c2O)c1`, the fold change result is “inactive”.

As for `CCOC(=O)c1sc(N)nc1C`, the fold change was 1.75.

With `O=C(O)c1csc2c1CCCC2`, the fold change is 2.51 (active).

Consider `C=CC[C@H]1CC=C[C@H](CC=C)N1C(C)=O`, for which the fold change is -1.11.

Turning to `CN(C)CCCN1C(=O)C(O)=C(C(=O)c2cccs2)C1c1cccs1` (stereo not given), the fold change is -1.86.

As for `S=c1[nH]nc(COc2cccc3ccccc23)n1-c1ccccc1`, the fold change was 3 (active).

With `CC1=C(C2=C(C)C(C(C)C)C3=C(C(=O)C(O)C3O)C2O)C(O)C2=C(C(O)C(O)C2=O)C1C(C)C` (stereo not given), the fold change is -1.99.

Take `N#Cc1sc2nc(-c3cccs3)ccc2c1N`: the fold change was 5 (active).

As for `O=C1NC(=O)/C(=C\c2ccc(-c3cccc(C(F)(F)F)c3)o2)S1`, the fold change is -1.8.

In the case of `CC1Oc2ccc(S(=O)(=O)NCC3CCCO3)cc2NC1=O` (stereo not given), the fold change is -1.21.

On to `Cn1cnnc1-c1ccc(N)cc1`, for which the fold change is -1.13.

With `N=C1SCC(=O)N1c1nccs1`, the fold change was 1.78.

As for `CN(C(=O)CSC(=S)N1CCCC1)c1ccccc1`, the fold change is 1.5.

Turning to `CC(C)(C)c1ccc(-c2nn(CN3CCC(c4ccccc4)C3)c(=S)n2-c2ccccc2)cc1` (stereo not given), the fold change was -1.84.

On to `CC1(C)CC(=O)C2=C(C1)OC(N)=C(C#N)C2c1cc(Br)cs1` (stereo not given), for which the fold change was -1.65.

As to `Cc1nn(-c2ccccc2)c(Cl)c1N=Nc1c(C)nn(-c2ccccc2)c1Cl`, the fold change was -1.52.

With `O=C(Nc1ccc2c(c1)OCCO2)C1CC(=O)N(C2CCCCC2)C1` (stereo not given), the fold change was -1.27.

For `Cc1cc(C)n(-c2nc(N3CCOCC3)nc(N3CCOCC3)n2)n1`, the fold change was 1.04.

For `CC(=O)N/C(=N/c1nc(C)cc(C)n1)Nc1ccc(F)cc1F`, the fold change entry was “inactive”.

Regarding `Clc1ccc(CSc2nnc(-c3ccccc3Cl)o2)c(Cl)c1`, the fold change was 3.91 (active).

As for `O=C(C(=O)N1CCc2ccccc21)N1CCc2ccccc21`, the fold change was -1.35.

As for `Nc1nonc1-c1ccccc1`, the fold change is -1.8.

Turning to `O=C1c2ccccc2NC2(C(=O)Nc3ccccc32)N1c1ccc2c(c1)oc1ccccc12` (stereo not given), the fold change is 1.13.

`Cn1c(COc2ccc(C3CCCCC3)cc2)n[nH]c1=S`: the fold change is 2.92 (active).

Regarding `CCc1ccc(C(C2C(=O)CC(C)(C)CC2=O)C2C(=O)CC(C)(C)CC2=O)s1`, the fold change was -2.62.

In the case of `OC[C@H]1O[C@@H](OC[C@H]2O[C@@H](O)[C@H](O)[C@@H](O)[C@@H]2O)[C@H](O)[C@@H](O)[C@@H]1O`, the fold change is -1.38.

Consider `Cn1nnnc1SCC(=O)Nc1ccc(F)c(Cl)c1`, for which the fold change was -2.05.

Consider `O=C(C1=C(O)C(=O)N(CCN2CCOCC2)C1c1ccco1)c1ccco1` (stereo not given), for which the fold change is -1.73.

For `O=c1cc(-c2ccc(O)c(O)c2)oc2cc(OC3OC(CO)C(O)C(O)C3O)cc(O)c12` (stereo not given), the fold change was -1.76.

Regarding `O=S(=O)(Oc1ccc(N=Cc2cccs2)cc1)c1ccc(Cl)cc1`, the fold change was 2.24.

`O=C(O)CN1C(=O)C(=O)c2cc(Br)ccc21`: the fold change was -1.45.

With `S=c1[nH]nc(-c2ccccc2)n1C1CCCCC1`, the fold change was 1.07.

With `CC1CCCN(S(=O)(=O)c2ccc(Cl)cc2)C1` (stereo not given), the fold change is 5.69 (active).

Take `O=C1NC(=S)N/C1=C\c1ccc(Cl)cc1Cl`: the fold change is 5.07 (active).

With `O=S(=O)(c1ccc(Cl)cc1)N1CCOC1C(Cl)(Cl)Cl` (stereo not given), the fold change was -2.17.

As to `NC(=O)c1[nH]ncc1[N+](=O)[O-]`, the fold change is 1.08.

In the case of `O=[N+]([O-])c1ccccc1NC1CCCCC1`, the fold change was 1.67.

For the compound `S=C(c1ccco1)N1CCOCC1`, the fold change was 1.24.

Take `CC(CC(=O)O)n1ccnc1` (stereo not given): the fold change is 1.78.

For the compound `Cc1[nH]nc2c1C1(C(=O)Nc3ccccc31)C(C#N)=C(N)O2` (stereo not given), the fold change was 5.1 (active).

For `Cc1nc2ccc3ccccc3c2s1`, the fold change was -2.18.

Take `O=C(O)C(C(=O)O)C1C=CCC1` (stereo not given): the fold change is 1.13.

Consider `Cc1cccc(-c2cc(=O)c3cc(Br)ccc3o2)c1`, for which the fold change is 1.11.

Turning to `CCOC1(C)OC2CCC(CC)OC2O1` (stereo not given), the fold change is 1.54.

Turning to `O=C(O)C1=NN(c2ccc(S(=O)(=O)O)cc2)C(=O)C1`, the fold change was 1.74.

On to `N#Cc1c(N)nc2c(c1-c1cccc(Br)c1)CCCC2`, for which the fold change is 2.68 (active).

As for `N#Cc1cnn2cc([N+](=O)[O-])cnc12`, the fold change is -1.15.

Turning to `Clc1nc2ccccc2nc1-c1ccccc1`, the fold change is -1.36.

As to `O=S(=O)(NC1CCCCCC1)c1ccc(F)cc1`, the fold change is -1.23.

As for `O=[N+]([O-])c1ccc(N2CCOCC2)cc1`, the fold change is 1.1.
